Screening data as filed in PubChem BioAssay.
cardiac RTF act = cardiac RTF calcium sensitization; AID 493008; IANBD-labeled TnC RTF fluorescence at EC20 calcium; 0% EC20 calcium, 100% full calcium; activation, % at 7.2 µM; 340,000 tested, 0.24% active;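 active means activation above the mean over all tested compounds plus 3 SD, cut at about 30% in these data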;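 further: rise in fluorescence read as greater calcium sensitivity of cardiac thin filaments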
Keap1 Nrf2 FP = Keap1-Nrf2 (human) interaction inhibition | Q14145 | Keap1 Kelch-Nrf2 peptide fluorescence polarization, 1536-well | inhibition, % at 9.4 µM | 340,000 tested, 0.15% active; in the data active means inhibition above about 12%;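 further: human Keap1 Kelch domain with fluorescein labeled Nrf2 9mer peptide probe; higher means more block of Keap1 binding to Nrf2 peptide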
LANA DNA inh = KSHV C-LANA DNA binding inhibition; MBP-C-LANA/FAM-LBS DNA binding, fluorescence polarization; inhibition, % at 9 µM; 340,000 tested, 0.078% active; AID 504423;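 active means highest replicate inhibition at or above 60% at 9 µM, even if other replicates fall short; inactive means all replicates below 60% inhibition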
E coli Lon inh = E. coli protease La inhibition; inhibition, % at 7.94 µM; 360,000 tested, 0.42% active; P0A9M0; AID 602123; purified E. coli Lon protease, fluorescence polarization; in the data active means inhibition above about 13%, passing the limit was not always enough
Cardiac RTF inh = cardiac RTF calcium desensitization; P19429+P45379; IANBD-labeled cardiac RTF, Ca2+ fluorescence; inhibition, % at 7.15 µM; 340,000 tested, 0.12% active; AID 493244;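 active means inhibition above the mean inhibition of all tested compounds plus 3 SD, cut at about 17% in these data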;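 further: assay run at fixed EC70 calcium of 1.6 mM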
Large screens that a line does not name were inactive. This is a sample that favours compounds with a hit; in the whole collection about 0.82% have one here.

Cc1ccc(/C=C2\SC(=O)N(CCC(=O)N3CCN(C)CC3)C2=O)cc1	none
O=C(CSCc1cnn(-c2ccccc2)c1-n1cccc1)NCc1cccnc1	LANA DNA inh 80
O=c1c2cc(O)c(O)cc2oc2cc(O)c(C3OC(CO)C(O)C(O)C3O)c(O)c12 (stereo unspecified)	LANA DNA inh 67
Cc1ccc(S(=O)(=O)N/N=C/c2cc(Br)c(C)o2)cc1	E coli Lon inh 17
c1cc(-c2ccsc2)n2ccnc2c1	none (no result: cardiac RTF act, Keap1 Nrf2 FP, LANA DNA inh, Cardiac RTF inh)
O=C(COc1cccc(F)c1)Nc1nc(-c2ccccn2)cs1	none (no result: cardiac RTF act, Keap1 Nrf2 FP, LANA DNA inh, Cardiac RTF inh)
O=C(c1cc2ccccc2o1)N1CCN(S(=O)(=O)c2cccs2)CC1	none
CC1=CC(=O)C=CC1=Nc1ccc(N(C)C)cc1	none (no result: cardiac RTF act, Keap1 Nrf2 FP, LANA DNA inh, Cardiac RTF inh)
O=C(NCc1ccc(Cl)cc1)C1CCN(c2cnccn2)CC1	cardiac RTF act 30.2
C=CCn1c(C)c(/C=C/c2cc[n+](C)cc2)c2ccccc21	cardiac RTF act 114.2
CCn1cc(/C=C/c2cc[n+](C)cc2)c2ccccc21	cardiac RTF act 370.8
N#C/C(=C\c1ccc(N2CCOCC2)o1)C(=O)NC1CCCCC1	cardiac RTF act 45
O=C(CCN1C(=O)/C(=C/c2ccco2)SC1=S)Nc1ccc(C(=O)O)c(O)c1	LANA DNA inh 88.5
CCc1nc2c(OCc3ccc(OC(F)F)cc3)cccn2c1N(C)C(=O)c1ccc(OC)cc1	none (no result: cardiac RTF act, Keap1 Nrf2 FP, LANA DNA inh, Cardiac RTF inh)
CCOC(=O)/C(=N\Nc1ccc(C(C)=O)cc1)c1csc(Nc2ccccc2)n1	cardiac RTF act 131
Cc1nc(-c2ccccc2)sc1C(=O)NS(=O)(=O)c1ccc(CN2CCN(c3ccccc3)CC2)cc1	none (no result: cardiac RTF act, Keap1 Nrf2 FP, LANA DNA inh, Cardiac RTF inh)
O=C1S/C(=C/c2ccc(N3CCOCC3)o2)C(=O)N1Cc1c(F)cccc1Cl	cardiac RTF act 145
C/C=C/C=C/C(=O)N1CC2(CC(c3cccc(NC(=O)/C=C/C)c3)=NO2)C[C@@H]1C(N)=O (stereo partly specified)	none
C/C(=C\c1ccc2c(c1)OCO2)C1Nc2cccc3cccc(c23)N1	LANA DNA inh 62
O=C(Nc1cnc2ccccn2c1=O)c1ccc(Cl)cc1Cl	none
CCC(=O)Oc1ccc(NC(=O)c2ccc(S(=O)(=O)N3CCCC3)cc2)cc1	none (no result: cardiac RTF act, Keap1 Nrf2 FP, LANA DNA inh, Cardiac RTF inh)
CN(Cc1ccc(Cl)c(Cl)c1)C(=O)C1CC(=O)N(c2ccc3c(c2)OCCO3)C1 (stereo unspecified)	none (no result: cardiac RTF act, Keap1 Nrf2 FP, LANA DNA inh, Cardiac RTF inh)
C[C@H](CO)N1C[C@H](C)[C@@H](CN(C)S(=O)(=O)c2ccc(Cl)cc2)Oc2ccc(NS(=O)(=O)c3ccccc3)cc2CC1=O	E coli Lon inh 18.9
Cn1c(O)c(/C=N/NC(=O)c2cc3ccccc3cc2O)c2ccccc21	cardiac RTF act 40
S=c1[nH]nc(-c2cc(-c3ccccc3)n[nH]2)n1/N=C/C=C/c1ccco1	none (no result: cardiac RTF act, Keap1 Nrf2 FP, LANA DNA inh, Cardiac RTF inh)
Cc1[nH][nH]c(=O)c1N=Nc1ccccc1Cl	none (no result: LANA DNA inh)
CCC(C)[C@H](NC(=O)N1CCC(C)CC1)C(=O)OC (stereo partly specified)	cardiac RTF act 44
CCN(CC)C(=O)[C@H]1C[C@H](CC(=O)NCCc2ccccn2)C(=O)N2CCc3c([nH]c4cc(-c5ccco5)ccc34)[C@]12C	Keap1 Nrf2 FP active
CN1/C(=C\C=C(/C#N)C(=O)Nc2ccccc2F)C(C)(C)c2ccccc21	cardiac RTF act 39
O=C1/C(=C\c2cc(Cl)c(O)c(Cl)c2)SC(=S)N1Cc1ccccc1	cardiac RTF act 525
COc1ccc(CNC(=O)COC(=O)c2c(NC(C)=O)sc(C)c2C)cc1OC	none (no result: cardiac RTF act, Keap1 Nrf2 FP, LANA DNA inh, Cardiac RTF inh)
CN=C1S/C(=C\c2ccc(SC)cc2)C(=O)N1C	none
COc1ccccc1NC(=O)CC1C(=O)Nc2ccccc2N1C(=O)c1ccccc1 (stereo unspecified)	none
CCCCOc1ccc(/C=C/C(=O)Nc2ccc([N+](=O)[O-])cc2C)cc1	none
CCCN1C(=O)S/C(=C/c2ccc(N3CCOCC3)o2)C1=O	cardiac RTF act 188.8
C(=N\NC1=Nc2cccc3cccc1c23)/c1ccccc1	none
COc1cc(OC)c(NC(=O)c2cc3ccccc3cc2O)cc1Cl	cardiac RTF act 32
N#C/C(=C/c1ccc(N2CCCCC2)o1)C(=O)Nc1ccc(Cl)cc1	cardiac RTF act 41.1
COc1ccc(C2CC=C(C(C)=O)CN2S(=O)(=O)c2ccccc2)cc1 (stereo unspecified)	none (no result: cardiac RTF act, Keap1 Nrf2 FP, LANA DNA inh, Cardiac RTF inh)
O=c1ccc2[n+]([O-])c3ccc(O)cc3oc-2c1	Keap1 Nrf2 FP 101.3
